An excerpt weighted towards active compounds, which were near 7.9% of everything screened.
SW480 rerep: inducers of DNA re-replication in SW480 colon cancer cells | AID 624297 | Potency, µM (highest dose often 46.1 µM), hits mostly activators | 340,000 tested, 1.8% active | SW480 DNA re-replication, Hoechst DNA content imaging, 48 h; also: nearly all actives have a fitted effect of over 55% in size
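First, 250 cells per well were seeded. Next, compound or vehicle (23 nL) was pinned in, plates sat 48 hr at 37 C. Finally Hoechst was added for 40 min before fluorescence scanning.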
KB-V1 cytotox: KB-V1 MDR subline cytotoxicity | KB-V1 MDR cells viability, CellTiter-Glo, 72 h | 400,000 tested, 3.4% active | Potency, µM (titrated, usually from 46.1 µM), actives largely listed as cytotoxic; also: nearly all actives have a fitted effect of over 60% in size
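qHTS viability screen in drug-selected KB-V1 MDR cells: 72 h compound treatment at 37 degrees C, ATP luminescence end point.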
KB-3-1 cytotox: kills parental KB-3-1 adenocarcinoma cells. AID 1347075. KB-3-1 viability, CellTiter-Glo ATP luminescence, 72 h. 400,000 tested, 1.4% active. Potency, µM (top dose mostly 46.1 µM), usual class: cytotoxic; also: nearly all actives have a fitted effect of over 60% in size
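KB-3-1 parental drug-naive adenocarcinoma cells in DMEM/10% FBS, incubated 72 h at 37 C with pin-transferred compounds across a concentration series. Viability by CellTiter-Glo luminescence; concentration-response curves fitted after normalization.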
HT1080-NT tox: kills 2HG-producing HT-1080-NT fibrosarcoma cells; HT-1080-NT fibrosarcoma viability, CellTiter-Glo ATP luminescence, 48 h; Potency, µM (top dose mostly 46.1 µM), most hits filed as cytotoxic; 360,000 tested, 1.6% active;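 also: NT is the 2HG producing partner of a matched IDH1 knockdown line; nearly all actives have a fitted effect of over 55% in size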
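Read-out is CellTiter-Glo luminescence after 10 minutes at room temperature, following 48 hours' compound treatment of HT-1080-NT cells (750 cells/well, RPMI, 5% FBS, 37 degrees C).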
HT1080 IDH1KD tx: HT-1080 IDH1 knockdown cell toxicity (counter line). HT-1080 IDH1 knockdown viability, ATP luminescence, 48 h. 360,000 tested, 2% active. Potency, µM (doses to about 46.1 µM), hits mostly cytotoxic. AID 686971
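Assay cells: HT-1080 with IDH1 knockdown, 750 per well, RPMI/5% FBS. Exposure: 48 h at 37 °C following 2 h pre-incubation. Read: CellTiter-Glo luminescence; fitted concentration-response, curve class assigned.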
MCF10A rerep: inducers of DNA re-replication in MCF 10A breast cells; 350,000 tested, 2.9% active; Potency, µM (doses to about 46.1 µM), hits mostly activators; AID 624296; MCF 10A DNA re-replication, Hoechst nuclear intensity, 48 h; also: nearly all actives have a fitted effect of over 50% in size
A number is an active result; 0 = inactive; ? = inconclusive; - = no result shown; [ ] = dose if it differs, or a comment. Calls follow the shape of the dose curve; as a rule, active = well fitted curve in the direction sought with a large enough effect; inconclusive = small, poorly fitted or top-dose-only effect, or another doubt; inactive = no such curve, though single readings can be large; an effect the other way counts as inactive or inconclusive.

SMILES	SW480 rerep	KB-V1 cytotox	KB-3-1 cytotox	HT1080-NT tox	HT1080 IDH1KD tx	MCF10A rerep
CC(C)c1nnc(NC(=O)c2nc(S(=O)(=O)Cc3ccccc3F)ncc2Cl)s1	0	0	?	18µM	?	0.73µM
CC1CCC(NC(=O)C2CCN(C(=O)Nc3ccccc3)CC2)CC1 (stereo not given)	0	16.4µM	0	0	0	?
O=C(/C=C/c1ccc(Br)cc1)NC(=S)NNC(=O)c1ccco1	?	0	0	16.4µM	14.6µM	?
O=C(/C=C/c1ccccc1)NC(NC(=S)Nc1ccc(Cl)cc1)C(Cl)(Cl)Cl (stereo not given)	?	?	?	?	18.4µM	16.4µM
Cc1ccc(CNC(=O)C(=O)NCC2OCCCN2S(=O)(=O)c2cccs2)cc1 (stereo not given)	0	0	0	0	0	0
COc1ccc(C(=O)c2no[n+]([O-])c2C(=O)c2ccc(OC)cc2)cc1	?	?	?	?	8.2µM	9.2µM
Cc1nc2ccc(NC(=O)c3ccccc3)cc2c(=O)n1Cc1ccc(F)cc1	-	?	?	0	?	-
O=C(Cc1n[nH]c(=O)c2ccccc12)N/N=C/c1cc2c(cc1Cl)OCO2	?	0	0	0	0	18µM
C[C@H](O)C#Cc1cnc2c(c1)C(=O)N([C@H](C)CO)C[C@@H](C)[C@@H](CN(C)Cc1ccc(-c3ccccc3)cc1)O2	-	0	?	?	0	-
C=CCNc1nc(N)c(C(=C(C#N)C#N)c2ccc(Br)cc2)s1	21µM	18µM	?	0	?	?
COc1ccc(S(=O)(=O)N2CCOCC2)cc1NC(=O)CCNC(=O)c1ccc([N+](=O)[O-])cc1	?	0	0	0[9.24 µM]	5.8µM	?
CCOc1ccc(NC(=O)c2nc(S(=O)(=O)Cc3ccc(C)cc3)ncc2Cl)cc1	-	0	?	-	-	-
CCC(=O)N1Cc2cc(C(=O)N(C)C)nc(-c3cccc(-c4cncnc4)c3)c2[C@@H]1CCO	-	0	0	0	0	-
S=C1SCN(Cc2ccco2)CN1Cc1ccco1	13µM	0	0	?	13µM	?
CCc1ccc(-c2nn(CC(=O)NC3CCCC3)c3c2cnc2ccc(C)cc23)cc1	-	0	0	-	-	-
Cc1nn(C)c(Cl)c1NC(=O)OCc1ccc(Cl)cc1Cl	0	2.6µM	4.1µM	0	0	?
CC(=O)c1ccc(OCCCC(=O)Nc2cccc(S(=O)(=O)N(C)C)c2)cc1	0	13µM	?	0	0	0
N/C(=N\OC(=O)COc1ccc(Cl)cc1)c1cccnc1	0	?	0	0	0	0
Nc1nc2ccccc2cc1C(=O)NCCCCc1ccccc1	-	2.6µM	0	?	?	-
CCOC(=O)c1c(C)c(C(=O)NC2CCCCCC2)c(C)n1C	0	8.2µM	0	0	0	0
NC(=S)NN=Cc1cc(-c2cccc(N)c2)ccn1	-	?	?	0	?	-
CCc1cc(=O)oc2cc(C)cc(OCC(=O)N3CCC(C(=O)NC(C)C)(c4ccccc4)CC3)c12	0	?	0	0	0	?
COc1cc2nc(NC3CCN(C)CC3)nc(NC3CCN(C)CC3)c2cc1OC	-	-	-	0	0	-
Cc1cccc(N2CCN(C(=O)CC(NC(=O)c3ccccc3)c3ccccc3)CC2C)c1 (stereo not given)	0	3.7µM	?	0	0	0
CC(CSC(=O)c1ccccc1)C(=O)N1C[C@@H](Sc2ccccc2)C[C@H]1C(=O)O (stereo not given in full)	0	-	-	-	-	0
COc1ccc(Cl)cc1S(=O)(=O)Nc1cccc(-c2ccc(N3CCOCC3)nn2)c1	-	0	0	-	-	-
CCN(CC)c1cc(C)c2cc(NC(=O)/C=C/c3ccccc3Cl)ccc2n1	-	0	13µM	-	-	-
Cc1ccc(S(=O)(=O)N2CCCOC2CNC(=O)C(=O)NCc2cccs2)cc1 (stereo not given)	?	9.2µM	0	0	0	0

Screening data: PubChem BioAssay, National Center for Advancing Translational Sciences (NCATS)
